Experimental data published in PubChem BioAssay (NCATS).
Unmarked numbers belong to inactive results. Inconclusive results are not listed. Where a call stands in place of a potency, no number is given. Calls of active or inactive are those of the source. Unless noted, calls come from the whole dose curve; as a rule, active = well fitted curve in the direction sought with a large enough effect; inconclusive = small, poorly fitted or top-dose-only effect, or another doubt; inactive = no such curve, though single readings can be large; an effect the other way counts as inactive or inconclusive.

Key:
[1] = target: T1, Hexokinase-4 (Homo sapiens) + Glucokinase regulatory protein (Homo sapiens) (UniProt P35557+Q14397); test: qHTS assay for inhibitors of recombinant human GCK-GKRP interaction: Diaphorase-coupled assay (AID 743205)
Summary of the method: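 A kinetic fluorescence read (Ex 525/Em 590 nm, every minute for 30 minutes) tracked resorufin from a G6PDH-diaphorase coupled GCK reaction. It contained 10 nM GST-GCK, 10 nM FLAG-GKRP, 5 mM glucose, 0.4 mM ATP in Hepes pH 7.6. Normalized to with/without-enzyme DMSO controls.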

[2] = target: T1, Hexokinase-4 (Homo sapiens) + Glucokinase regulatory protein (Homo sapiens); test: qHTS assay for inhibitors of recombinant human GCK-GKRP interaction: ADP-Glo assay (AID 743206)
Summary of the method: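 GST-GCK and FLAG-GKRP (15 nM each in the dispensed mix, with 2 uM S6P) react with 0.4 mM ATP and 5 mM glucose (final) in Hepes pH 7.6 for 60 min at room temperature. ADP is measured by ADP-Glo luminescence.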

[3] = target: T1, Hexokinase-4 (Homo sapiens) + Glucokinase regulatory protein (Homo sapiens); test: qHTS assay for inhibitors of recombinant human GCK-GKRP interaction: HTRF assay (AID 743207)
Summary of the method: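 After 60 min equilibration at room temperature with anti-FLAG XL665 and anti-GST antibodies, FRET ratio (665/615 nm, excitation 320 nm) was read. Proteins: GST-GCK and FLAG-GKRP, each 5 nM, plus 2 uM S6P, pH 7.1 buffer; GCK-free wells define minimum signal.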

[4] = qHTS Assay for Identifying Gametocytocidal Compounds (AID 743244); note: potency is the fitted concentration of half-maximal effect;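 for max response: actives lower the fluorescent signal which means gametocytes are killed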; settings: P. falciparum 3D7 stage III-V gametocytes, alamarBlue, 72 h; max response: stronger effect = lower value
Summary of the method: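 Compounds are pinned into medium, gametocytes (stage III–V, 3D7, 20,000 cells/well) added, and plates held 72 h at 37 °C in 5% CO2. AlamarBlue follows for 24 h before fluorescence reading.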

[5] = qHTS assay for measurement of the activity of small molecule inhibitors on Zika virus induced Caspase-3 activity in human iPSC derived neural progenitor cells (hNPCs) (AID 1224857); note: nearly all actives have a fitted effect of over 65% in size; note: potency is the fitted concentration of half-maximal effect
Summary of the method: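 Pretreat hNPCs with compound 1 h; infect ZIKV 2 FFU/cell; 6 h 37 C, 5% CO2; Caspase-Glo 3/7, 30 min RT; luminescence; normalize to no-virus and virus-only wells.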

[6] = qHTS assay for measurement of the activity of small molecule inhibitors on Zika virus induced Caspase-3 activity in human astrocytoma cells (AID 1224859); note: potency is the fitted concentration of half-maximal effect
Summary of the method: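 Human SNB-19 astrocytoma cells in RPMI 1640 with 10% FBS receive compound one hour ahead of Zika virus at 2 FFU/cell. After 6 h infection, caspase-3/7 activity is detected by Caspase-Glo luminescence.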

[7] = Natriuretic polypeptide receptor (hNpr1) antagonism - Pilot counterscreen GloSensor control cell line (AID 1347045; calls by dose curve; note: potency is the fitted concentration of half-maximal effect)
Summary of the method: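 HEK293 cGMP GloSensor cells preloaded 2 h with 2% GloSensor reagent, then compound 30 min before baseline luminescence read. Stimulated with 50 uM sodium nitroprusside, 20 min at room temperature, then read again; counterscreen for Npr1 antagonism.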

[8] = target: Atrial natriuretic peptide receptor 2 (Homo sapiens) (UniProt P20594); test: Natriuretic polypeptide receptor (hNpr2) antagonism - Pilot subtype selectivity assay (AID 1347050; calls by dose curve; note: potency is the fitted concentration of half-maximal effect)
Summary of the method: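 HEK293 cells expressing hNpr2 and a GloSensor cGMP luciferase sensor, 1500/well, preloaded 2 h with 2% GloSensor reagent, compound 30 min, then 1 nM hNppC for 20 min. Antagonism from luminescence after versus baseline pre-read; LOPAC in 1:5 titrations.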

[9] = qHTS assay for cell viability of HEK293 cells (AID 743288); settings: ATP luminescence (CellTiter-Glo), 18 h; max response: stronger effect = lower value; note: potency is the fitted concentration of half-maximal effect; nearly all actives have a fitted effect of over 50% in size
Summary of the method: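 Total intracellular ATP, measured with a luciferase-coupled reagent, indicates the number of viable HEK293 cells. Exposure to test chemicals lasts 18 h at 37 C in 1,536-well format at 2,000 cells/well.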

[10] = qHTS assay for cell viability of the p53RE-bla HCT-116 cell line (AID 743292); note: potency is the fitted concentration of half-maximal effect; nearly all actives have a fitted effect of over 55% in size
Summary of the method: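 CellSensor p53RE-bla HCT-116 cells, 4,000/well, preincubated 5 h at 37 C, then exposed to compounds in DMSO for 16 h at 37 C. Viability read as CellTiter-Glo luminescence (intracellular ATP) after 30 min at room temperature.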

T1 sequence (P35557 whole entry, looked up): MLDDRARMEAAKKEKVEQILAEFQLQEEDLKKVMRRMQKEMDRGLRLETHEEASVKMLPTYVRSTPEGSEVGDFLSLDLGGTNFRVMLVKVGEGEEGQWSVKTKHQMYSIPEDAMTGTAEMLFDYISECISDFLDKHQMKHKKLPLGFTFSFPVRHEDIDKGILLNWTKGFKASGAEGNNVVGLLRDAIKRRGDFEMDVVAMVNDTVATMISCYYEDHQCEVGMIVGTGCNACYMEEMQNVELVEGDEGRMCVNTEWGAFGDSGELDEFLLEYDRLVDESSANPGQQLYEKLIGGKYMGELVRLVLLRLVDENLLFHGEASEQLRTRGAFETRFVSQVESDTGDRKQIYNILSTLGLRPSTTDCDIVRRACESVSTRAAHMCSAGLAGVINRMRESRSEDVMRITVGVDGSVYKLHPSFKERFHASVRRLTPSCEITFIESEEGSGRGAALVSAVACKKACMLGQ
T1 sequence (Q14397 whole entry, looked up): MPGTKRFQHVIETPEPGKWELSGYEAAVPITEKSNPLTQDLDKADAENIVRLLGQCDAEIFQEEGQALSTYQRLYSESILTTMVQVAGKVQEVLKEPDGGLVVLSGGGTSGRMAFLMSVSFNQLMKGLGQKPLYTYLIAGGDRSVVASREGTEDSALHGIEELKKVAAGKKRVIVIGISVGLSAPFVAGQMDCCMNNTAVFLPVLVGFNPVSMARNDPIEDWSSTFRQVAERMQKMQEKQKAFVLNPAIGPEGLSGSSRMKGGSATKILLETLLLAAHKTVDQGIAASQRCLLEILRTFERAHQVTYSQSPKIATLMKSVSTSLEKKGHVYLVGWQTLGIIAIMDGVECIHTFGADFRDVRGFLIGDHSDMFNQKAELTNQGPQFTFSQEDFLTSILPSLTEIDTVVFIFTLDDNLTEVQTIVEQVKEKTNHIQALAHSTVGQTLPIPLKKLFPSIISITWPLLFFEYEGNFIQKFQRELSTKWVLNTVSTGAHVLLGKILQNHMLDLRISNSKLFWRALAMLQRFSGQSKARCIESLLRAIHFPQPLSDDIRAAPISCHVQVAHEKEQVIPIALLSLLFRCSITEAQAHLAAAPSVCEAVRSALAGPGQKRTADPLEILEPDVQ
Atrial natriuretic peptide receptor 2 (Homo sapiens), sequence (P20594 whole entry, looked up): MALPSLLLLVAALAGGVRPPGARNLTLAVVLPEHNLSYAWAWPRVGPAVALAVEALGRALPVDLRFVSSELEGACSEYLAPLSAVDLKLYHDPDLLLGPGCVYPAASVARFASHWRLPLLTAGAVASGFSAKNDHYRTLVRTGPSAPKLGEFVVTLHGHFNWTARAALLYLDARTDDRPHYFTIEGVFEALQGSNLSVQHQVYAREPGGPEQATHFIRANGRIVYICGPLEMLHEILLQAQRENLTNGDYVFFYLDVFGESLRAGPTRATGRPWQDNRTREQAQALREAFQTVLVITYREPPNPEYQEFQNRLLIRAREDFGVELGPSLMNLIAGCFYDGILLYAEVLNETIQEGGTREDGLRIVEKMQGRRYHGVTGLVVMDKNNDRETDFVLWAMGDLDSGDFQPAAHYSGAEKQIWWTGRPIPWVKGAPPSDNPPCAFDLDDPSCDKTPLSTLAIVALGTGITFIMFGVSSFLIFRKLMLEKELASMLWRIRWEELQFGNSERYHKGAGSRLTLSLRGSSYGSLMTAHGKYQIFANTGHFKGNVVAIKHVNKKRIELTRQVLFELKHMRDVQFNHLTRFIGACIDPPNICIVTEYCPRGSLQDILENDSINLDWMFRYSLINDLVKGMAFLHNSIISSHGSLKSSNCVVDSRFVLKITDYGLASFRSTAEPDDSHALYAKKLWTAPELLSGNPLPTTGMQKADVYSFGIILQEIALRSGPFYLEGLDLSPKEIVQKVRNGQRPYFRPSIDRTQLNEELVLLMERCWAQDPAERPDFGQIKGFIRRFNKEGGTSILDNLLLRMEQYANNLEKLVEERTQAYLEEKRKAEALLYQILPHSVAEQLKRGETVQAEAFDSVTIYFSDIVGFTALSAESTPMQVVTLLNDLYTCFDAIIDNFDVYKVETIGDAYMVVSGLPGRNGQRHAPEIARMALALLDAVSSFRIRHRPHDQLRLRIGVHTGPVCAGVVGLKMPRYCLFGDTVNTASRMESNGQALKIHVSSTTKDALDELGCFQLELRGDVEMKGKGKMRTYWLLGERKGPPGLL

Compound | Potency [1] | Potency [2] | Potency [3] | max response [4] [%] | Potency [5] | Potency [6] | Potency [7] | Potency [8] | Potency [4] | Potency [9] | Potency [10]
Nc1ccc(-c2ccc3ccccc3n2)cc1 | inactive | inactive | inactive | 11.1 | 7.08 µM (active) | 7.08 µM (active) | 14.7 µM (active) | 16.5 µM (active) |  |  | 
C=CCN1CCc2cc(O)c(O)cc2C(c2ccccc2)C1 (stereo unspecified) | inactive | inactive | inactive |  | inactive | inactive | inactive | inactive |  |  | 
COC1(C2=NCCN2)COc2ccccc2O1 (stereo unspecified) | inactive | inactive | inactive | 25.5 | inactive | inactive | inactive | inactive |  |  | 
O=[N+]([O-])c1cccc2c(Br)[nH]nc12 | inactive |  | inactive |  | inactive | inactive | inactive | inactive |  |  | 
CCCCCCCCCCCCCCCCCCOC[C@H](COP(=O)([O-])OCC[N+](C)(C)C)OC |  | inactive | inactive |  | inactive | inactive | 14.7 µM (active) | 8.26 µM (active) |  |  | 
COc1ccccc1N1CCN(CCN(C(=O)c2ccc(F)cc2)c2ccccn2)CC1 | inactive | inactive | inactive | 23.7 | inactive | inactive | inactive | inactive |  |  | 
CN1Cc2sccc2C(c2ccc(O)c(O)c2)C1 (stereo unspecified) | inactive | inactive | inactive |  | inactive | inactive | inactive | inactive | 891 nM (active) |  | 
CC1CCN=C(N)S1 (stereo unspecified) | inactive |  |  | -7.18 | inactive | inactive | inactive | inactive |  |  | 
CCN(c1nc(N)c(C(=O)N=C(N)N)nc1Cl)C(C)C | inactive | inactive | inactive |  | inactive | inactive | inactive | inactive |  |  | 
Cn1c(=O)c2[nH]c(-c3ccc(S(=O)(=O)O)cc3)nc2n(C)c1=O | inactive | inactive | inactive | 26.7 | inactive | inactive | inactive | inactive |  |  | 
CC[C@@H]1Cc2cc(O)ccc2C2=C1c1ccc(O)cc1C[C@H]2CC | inactive | inactive | inactive |  | inactive | inactive | 20.7 µM (active) | inactive | 3550 nM (active) | 50.1 µM (active) | 70.8 µM (active)
O=C(O)CCC(=O)N1CCCC1C(=O)O (stereo unspecified) | inactive |  | inactive | -8.08 | inactive | inactive | inactive | inactive |  |  | 
COc1ccc(C(=O)NCc2cccnc2)cc1C(=O)NCc1cccnc1 | inactive | inactive | inactive | 22.9 | inactive | inactive | inactive | inactive |  |  | 
C=C1C[C@@]23CC[C@H]4[C@@](C)(CCC[C@@]4(C)C(=O)OC4OC(CO)C(O)C(O)C4O)[C@@H]2CC[C@]1(OC1OC(CO)C(O)C(O)C1OC1OC(CO)C(O)C(O)C1O)C3 (stereo partly specified) | inactive | inactive | inactive |  | inactive | inactive | inactive | inactive |  |  | 
O=C(O)C1=CCNCC1 | inactive | inactive |  | 2.03 | inactive | inactive | inactive | inactive |  |  | 
CNc1ncnc2c1ncn2[C@H]1C[C@H](OP(=O)(O)O)[C@@H](COP(=O)(O)O)O1 | inactive | inactive | inactive | 21.7 | inactive | inactive | inactive | inactive |  |  | 
O=c1[nH]c(=S)[nH]c(-c2ccccc2)c1Cc1c(O)ccc2ccccc12 | inactive | inactive | inactive | 1.54 | inactive | inactive | inactive | inactive |  |  | 
O=c1oc(Cl)c(Cl)c2ccccc12 |  | inactive | inactive | 31 | inactive | inactive | 13.1 µM (active) | 13.1 µM (active) |  |  | 
CC(N)=O |  | inactive | inactive | 12.7 | inactive | inactive | inactive | inactive |  |  | 
